# A selection: hits, their analogues and other compounds. The true share with any hit is near 6.6%.
# KB-3-1 cytotox: qHTS assay for MDR1-selective chemotherapeutics: Primary screen using the parental adenocarcinoma cell KB-3-1 | KB-3-1 viability, CellTiter-Glo ATP luminescence, 72 h | Potency, µM (doses to about 46.1 µM), actives largely listed as cytotoxic | 400,000 compounds, 1.4% hits; note: % is set by controls: 0 for no effect and ±100 for the full control effect; nearly all actives have a fitted effect of over 60% in size
#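 Cells are dispensed, compounds pinned in, plates held at 37 °C for 72 h, then CellTiter-Glo is added and luminescence read after 10 minutes. Cell line: parental KB-3-1 in phenol-red-free DMEM, 10% FBS.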
# RGS4 inhibitor: Inhibitors of Regulator of G Protein Signaling (RGS) 4: qHTS; Regulator of G-protein signaling 4 (Homo sapiens), P49798; Transcreener GDP fluorescence polarization, RGS4-accelerated GTP hydrolysis; Potency, µM (series often up to 114 µM), without a hit: at the highest dose activity change, negative = inhibition, usual class: inhibitors; 390,000 compounds, 0.039% hits; note: % is set by controls: 0 for no effect and ±100 for the full control effect; nearly all actives have a fitted effect of over 75% in size
# Target sequence (P49798 whole entry, looked up): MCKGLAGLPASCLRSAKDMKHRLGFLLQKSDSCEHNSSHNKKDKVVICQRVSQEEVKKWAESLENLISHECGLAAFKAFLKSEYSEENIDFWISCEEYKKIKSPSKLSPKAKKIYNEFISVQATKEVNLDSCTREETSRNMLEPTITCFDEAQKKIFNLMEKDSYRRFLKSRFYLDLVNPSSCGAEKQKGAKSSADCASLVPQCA
#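 MLSMR compounds (23 nl, pin-transferred) preincubated 10 min at room temperature with a 500nM (2x) first reagent, then RGS4 at 900nM (2x) plus Transcreener GDP mix added; fluorescence polarization (620/688 nm) read before and after 90 min at 30 °C.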
# SW480 rereplic: A quantitative high throughput screen for small molecules that induce DNA re-replication in SW480 colon adenocarcinoma cells. SW480 DNA re-replication, Hoechst DNA content imaging, 48 h. Potency, µM (highest dose often 46.1 µM), inactives show top-dose re-replication activation, hits mostly activators. 340,000 compounds, 1.8% hits; note: % of control where 0% means no effect; nearly all actives have a fitted effect of over 55% in size
#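 Image-based read-out: total Hoechst fluorescence of nuclei (405 nm excitation, 500-530 nm emission), with hits raising the fraction of high-intensity nuclei. SW480 colon cells incubated 48 hr with compounds at 37 C.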
# KB-V1 cytotox: qHTS assay for MDR1-selective chemotherapeutics: Primary screen using the drug-selected MDR subline cells KB-V1; KB-V1 MDR cells viability, CellTiter-Glo, 72 h; Potency, µM (series often up to 46.1 µM), actives largely listed as cytotoxic; 400,000 compounds, 3.4% hits; note: % is set by controls: 0 for no effect and ±100 for the full control effect; nearly all actives have a fitted effect of over 60% in size
#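 KB-V1 MDR subline cells in DMEM (phenol-red free, 10% FBS) exposed to compounds in qHTS concentration series for 72 h at 37 degrees C. Viability read by CellTiter-Glo luminescence; concentration-effect curves fitted after normalization and correction.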
# PTAP TSG101 blk: qHTS Assay for Iinhibitors of HIV-1 Budding by Blocking the Interaction of PTAP/TSG101; Tumor susceptibility gene 101 protein (Homo sapiens), Q99816; 340,000 tested, under 10 active; Potency, µM (titrated, usually from 115 µM), for inactives: top-dose activity change, negative = inhibition, actives largely listed as inhibitors; Fluorescence polarization, FITC-PTAP peptide / Tsg101 binding; active = well fitted inhibition curve with a large enough effect in the main read-out, with a control signal flat, not every such curve was filed as active; inconclusive = small, poorly fitted or top-dose-only effect, or effect the other way, or a change in a side signal; inactive = no such curve, though single readings can be large or run the other way; note: % of control where 0% means no effect
# Target sequence (Q99816 whole entry, looked up): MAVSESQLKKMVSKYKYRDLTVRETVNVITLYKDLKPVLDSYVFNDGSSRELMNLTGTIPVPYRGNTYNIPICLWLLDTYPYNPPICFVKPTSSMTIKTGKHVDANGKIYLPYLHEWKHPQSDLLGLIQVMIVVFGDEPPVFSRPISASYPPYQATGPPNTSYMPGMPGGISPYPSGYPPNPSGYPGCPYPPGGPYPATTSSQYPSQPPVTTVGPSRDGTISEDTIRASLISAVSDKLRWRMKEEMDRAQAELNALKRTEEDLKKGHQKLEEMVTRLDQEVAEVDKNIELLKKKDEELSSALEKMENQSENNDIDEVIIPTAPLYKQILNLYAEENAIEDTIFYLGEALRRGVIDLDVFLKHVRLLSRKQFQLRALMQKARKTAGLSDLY
#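 Steps: Tsg101 binding domain dispensed (10 uM final), compounds pinned in DMSO, FITC-labeled PTAP-motif peptide added (50 nM final); after 20 min binding at room temperature, polarization measured.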
# MCF10A rereplic: A quantitative high throughput screen for small molecules that induce DNA re-replication in MCF 10a normal breast cells | MCF 10A DNA re-replication, Hoechst nuclear intensity, 48 h | Potency, µM (highest dose often 46.1 µM), for the others: at the highest dose activity, positive = re-replication, usual class: activators | 350,000 compounds, 2.9% hits | AID 624296, 2012; note: % of control where 0% means no effect; nearly all actives have a fitted effect of over 50% in size
# Numbers without * were called inactive; i = inactive; ? = inconclusive; / = no result shown; ! = not active in a repeat; [ ] = dose if it differs, or a comment. Unless noted, calls come from the whole dose curve; as a rule, active = well fitted curve in the direction sought with a large enough effect; inconclusive = small, poorly fitted or top-dose-only effect, or another doubt; inactive = no such curve, though single readings can be large; an effect the other way counts as inactive or inconclusive. Potency is the fitted concentration of half-maximal effect.
SMILES,KB-3-1 cytotox,RGS4 inhibitor,SW480 rereplic,KB-V1 cytotox,PTAP TSG101 blk,MCF10A rereplic
COc1ccc(CN2C(=O)N(c3ccc(F)cc3)C(=O)C2CC(=O)Nc2cc(OC)cc(OC)c2)cc1 (centres undefined),/,42.3%,/,/,/,/
Cc1cc(NC(=O)c2ccc(Br)o2)ccc1NC(=O)c1ccco1,?,7.8%,-3.1%,10.3µM*,-3.9%,-3.0%
O=C(Oc1c(CN2CCOCC2)cc(Cl)c2cccnc12)c1ccccc1Cl,?,-4.9%,17.5%,?,-2.7%,?
COc1cc(/C=C(/C#N)c2nc3ccccc3[nH]2)ccc1OCC(=O)Nc1ccccc1C(C)C,?,-19.6%,?,?,-6.2%,2.91µM*
CCCCN1C(=O)C(O)(CC(=O)c2ccc(CC)cc2)c2cc(Br)ccc21 (centres undefined),/,8.9%,/,/,/,/
Cc1ccc(NC(=O)C(Cc2ccccc2)n2cccc2)cc1C (centres undefined),/,31.5%,/,/,/,/
O=[N+]([O-])c1ccc(S(=O)(=O)NCc2nc3cccnc3n2Cc2ccccc2Cl)cc1,/,-18.7%,/,/,/,/
CCC(=NCc1ccco1)c1c(C(F)(F)F)[nH]n(-c2nc3ccccc3s2)c1=O,i,-8.9%,-1.5%,20.6µM*,-8.8%,4.7%
COc1cc(Cl)c(S(=O)(=O)N2CCCC2)cc1Cl,i,-7.6%,-14.0%[1.84 µM],i,-3.8%,?
O=C(/C=C/c1ccc([N+](=O)[O-])s1)N1CCCCC1,14.6µM*,6.4%,5.8µM*,?,0.0%,?
CN(C)c1nc2c(Br)c(Br)c(Br)c(Br)c2[nH]1,/,0.9%[56.9 µM],/,/,/,/
Cc1ccccc1CN(c1ccc(C(=O)Nc2ccccc2C(=O)NCc2ccco2)cc1)S(C)(=O)=O,i,-7.8%,-12.4%,8.2µM*,-4.5%,20.7%
CCCn1c(C(C)NC(C)=O)nc2ccccc21 (centres undefined),i,-9.0%,-11.1%,i,0.2%,2.8%
CCC(=O)Nc1ccc(CC)cc1-c1nc2ccccc2n(CC(=O)Nc2ccccc2C)c1=O,i,-1.4%,/,i,/,/
Cc1ccc2oc3c(c(=O)c2c1)C(c1ccccc1F)N(CCCN1CCOCC1)C3=O (centres undefined),i,1.5%,/,i,/,/
CCNc1nc(NCC)nc(SCCOC(=O)Nc2ccc(Cl)cc2Cl)n1,i,-11.9%,-1.8%,i,-3.1%,18.4µM*
COc1ccc(C2/C=C\CN([S+](=O)([O-])c3ccc4ccccc4c3)C(C)C(=O)N2Cc2ccc(F)cc2)cc1 (centres undefined),/,16.5%,/,/,/,/
COc1cccc(N2CCN(c3ncnc4c3nc3n4CCCCC3)CC2)c1,16.4µM*,8.3%,/,?,/,/
COC(=O)c1ccc(CN(c2ccc(C(=O)O)c(O)c2)S(=O)(=O)c2ccc(Cl)c([N+](=O)[O-])c2)cc1,i,-4.8%,-0.8%,i,1.2%,3.66µM*
O=C(COc1ccc(C(=O)c2ccccc2)cc1)NC1CCCCCC1,?,-34.4%,-36.3%,10.3µM*,-2.3%,-56.3%
Cc1c(C(=O)OC2CCCCC2)[nH]c2c1C(=O)CC(c1ccccc1)C2 (centres undefined),i,-11.0%,/,?,/,/
CCCC(C(=O)NC1CCCC1)N(Cc1cccs1)C(=O)c1snc(C(N)=O)c1N (centres undefined),i,4.8%,-1.1%,2.31µM*,/,-4.4%
Cc1c(C(=O)N/N=C/c2ccc(N(C)C)cc2)[nH]c2ccc(Cl)cc12,5.8µM*,-12.0%,?,5.8µM*,2.6%,15.3%
O=C(Nc1cc(Br)c(O)c(Br)c1)c1cccc(NC(=O)c2ccco2)c1,i,-7.7%,-27.1%,i,-4.8%,0.731µM*
COc1ccc(C(=O)c2cc([N+](=O)[O-])ccc2N2CCOCC2)cc1,1.84µM*,-19.2%,0.366µM*,0.517µM*,-5.2%,?
SMILES,KB-3-1 cytotox,RGS4 inhibitor,SW480 rereplic,KB-V1 cytotox,PTAP TSG101 blk,MCF10A rereplic
COc1cccc(CNC(=O)c2ccc(CNS(=O)(=O)c3ccc(C)cc3)cc2)c1,i,-3.2%,/,?,/,/
CC(O)CN=c1cc(-c2ccccc2)oc2ccc(Cl)cc12 (centres undefined),20.6µM*,-9.0%,25.3%,?,-2.2%,?
O=C(Nc1ccccc1)Nc1cc(Cl)cc(Cl)c1,?,-16.3%,16.3%,?,-1.9%,?
CCS(=O)(=O)N1CCC(c2nc(-c3ccc(C(F)(F)F)cc3)no2)CC1,6.51µM*,-17.9%,-2.5%,i,0.1%,-5.5%
CCCCOC(=O)Nc1ccccc1C(=O)N1CCCC1,i,-8.2%,?,13µM*,-3.0%,?
Cc1cc(NC(=O)C2CCCN(S(=O)(=O)c3cccc4nonc34)C2)ccc1Br (centres undefined),/,4.0%,/,/,/,/
NS(=O)(=O)c1ccc(CNC(=O)c2ccc(Cl)c(S(=O)(=O)NCc3ccccc3)c2)cc1,i,4.3%,-0.1%,i,-1.5%,6.1%
Cc1ccc(C)c(N2CCN(C(=O)c3cc(S(=O)(=O)N4CCCC4)c[nH]3)CC2)c1,/,-16.0%,/,/,/,/
CCCOc1cccc(C2C(C(=O)c3cc4ccccc4o3)=C(O)C(=O)N2c2cc(C)on2)c1 (centres undefined),?,-35.0%,25.8%,i,-7.3%,5.8µM*
CC(OC(=O)C1CC(=O)N(Cc2ccco2)C1)C(=O)Nc1cccc(C#N)c1 (centres undefined),i,-12.9%,5.8µM*,i,-4.3%,-2.2%
COc1cc2cc(-c3ccc(OC)c(OC)c3C)nc(N)c2cc1OC,?,-8.1%,1.64µM*,6.51µM*,-3.4%,1.64µM*
C/C(=N\NC(=O)c1cc2c(s1)CCC(C)C2)c1ccc[nH]1 (centres undefined),i,-3.6%,-14.9%,i,0.0%,7.8%
Cc1nn2c(NCc3ccccn3)cc(C(C)(C)C)nc2c1-c1ccccc1,?,17.9%,2.91µM*,i,-3.7%,2.59µM*
CCOc1ccc(C(=O)c2cn(Cc3ccc(OC)cc3)c3cc(OC)c(OC)cc3c2=O)cc1,i,-13.6%,/,i,/,/
NC(=O)N/N=C/c1ccc(-c2cccc(C(F)(F)F)c2)o1,?,-0.7%,-11.8%,i,-9.3%,4.61µM*
Cc1nn(C)c2c1c(C(F)(F)F)cc(=O)n2C(C)C(=O)NCc1ccccc1 (centres undefined),i,-7.7%,/,i,/,/
CC(=O)C1(O)C(C)CC2C3CC=C4CC(O)CCC4(C)C3CCC21C (centres undefined),i,11.2%,-5.8%,i,-3.7%,-0.6%

# Source: PubChem BioAssay (National Center for Advancing Translational Sciences (NCATS))
